Compound activity: PubChem, National Center for Advancing Translational Sciences (NCATS)
Compounds with a hit are over-represented: about 19% of the library has one in this group of screens.
TDP1 block = inhibitors of human tyrosyl-DNA phosphodiesterase TDP1; Q9NUW8; recombinant TDP1, AlphaScreen DNA substrate cleavage; Potency, µM (titrated, usually from 130 µM), inactives show top-dose activity change, negative = inhibition, hits mostly inhibitors; 350,000 tested, 0.28% active; also: potency is read from the fitted curve at half-maximal effect; nearly all actives have a fitted effect of over 40% in size
Target sequence (Q9NUW8 whole entry, looked up): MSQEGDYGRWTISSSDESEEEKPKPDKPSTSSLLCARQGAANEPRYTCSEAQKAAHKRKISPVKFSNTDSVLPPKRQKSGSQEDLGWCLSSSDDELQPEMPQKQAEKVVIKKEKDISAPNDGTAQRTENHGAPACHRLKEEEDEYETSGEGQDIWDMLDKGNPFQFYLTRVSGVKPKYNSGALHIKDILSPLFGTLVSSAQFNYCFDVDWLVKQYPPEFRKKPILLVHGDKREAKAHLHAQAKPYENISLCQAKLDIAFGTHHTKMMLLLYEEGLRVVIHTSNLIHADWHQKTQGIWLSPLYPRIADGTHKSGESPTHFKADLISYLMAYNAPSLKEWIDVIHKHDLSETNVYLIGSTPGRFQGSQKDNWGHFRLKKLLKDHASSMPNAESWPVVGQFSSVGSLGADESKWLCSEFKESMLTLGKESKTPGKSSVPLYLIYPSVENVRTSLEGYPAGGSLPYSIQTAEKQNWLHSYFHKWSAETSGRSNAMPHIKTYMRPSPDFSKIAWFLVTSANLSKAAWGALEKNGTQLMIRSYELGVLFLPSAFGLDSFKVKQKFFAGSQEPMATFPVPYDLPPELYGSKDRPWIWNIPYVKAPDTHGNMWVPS
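Tdp1 1 nM final; 15 min RT w/ cpd; substrate 15 nM, 5 min; beads 10 ug/ml, 10 min; AlphaScreen read. Neg ctrl: no enzyme.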
IL1B secr inh = blocks inflammasome-driven IL-1 beta release; THP-1 LPS/ATP IL-1B secretion, AlphaLISA, 16 h; active compounds read low; activity change, % at 57.5 µM; 360,000 tested, 4.7% active; AID 743279; in the data active = activity change below about -50%; inconclusive = mostly about -30% to -49%
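THP-1 cells pretreated 1 hr with compounds (up to 57.5 uM final), then stimulated with LPS (250 ng/mL final) plus ATP (1.25 mM final); secreted IL-1B measured by AlphaLISA after 16 hr, decreased signal indicating inhibition.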
TDP1 cell noCPT = qHTS for Inhibitors of human tyrosyl-DNA phosphodiesterase 1 (TDP1): qHTS in cells in absence of CPT. DT40 Tdp1-/- hTDP1 cells, no CPT, ATP luminescence, 48 h. Potency, µM (highest dose often 46.2 µM), for inactives: at the top dose activity change, negative = growth inhibition, usual class: inhibitors. 420,000 tested, 15% active. AID 686978, 2013; also: potency is read from the fitted curve at half-maximal effect; nearly all actives have a fitted effect of over 55% in size
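Chicken DT40 Tdp1-/- cells complemented with human TDP1, screened without camptothecin (DMSO vehicle only), 400 cells/well. Compounds pin-transferred, cells incubated at 37 °C for at least 48 hr. Growth read as ATP-dependent luminescence (CellTiter-Glo, 30 min at RT).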
TDP1 cell CPT = growth inhibition of DT40 Tdp1-/-;hTDP1 cells with camptothecin (screen for TDP1 inhibitors) | Potency, µM (highest dose often 46.2 µM), without a hit: at the highest dose activity change, negative = growth inhibition, hits mostly inhibitors | AID 686979 | 420,000 tested, 12% active | chicken DT40 Tdp1-/-;hTDP1 cells + 20 nM CPT, ATP luminescence, 48 h; also: potency is read from the fitted curve at half-maximal effect; nearly all actives have a fitted effect of over 55% in size
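Chicken DT40 Tdp1-/- cells stably complemented with human TDP1 were seeded at 400 cells/well in medium containing 20 nM camptothecin, exposed to pin-transferred compounds, and grown at 37 °C for at least 48 hr. Viability was read as ATP luminescence.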
ELG1 DNA repair = blocks ELG1-dependent DNA repair in HEK293T cells | 330,000 tested, 2.3% active | AID 504467 | HEK293T ELG1-luciferase reporter, luminescence, 16 h; DNA damage induced by 5-fluorouridine | Potency, µM (highest dose often 46.1 µM), without a hit: at the top dose activity change, negative = inhibition, hits mostly inhibitors; also: potency is read from the fitted curve at half-maximal effect; nearly all actives have a fitted effect of over 55% in size
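HEK293T cells expressing luciferase-tagged ELG1 (2,000/well) received 5-Fluorouridine plus compound or DMSO for 16 hr at 37 °C. Luciferase was read by ONE-Glo luminescence after 30 min at room temperature.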
Giardia killer = Giardia lamblia killing; Giardia lamblia trophozoite viability; activity change, % at 7.66 µM, hits read low; 340,000 tested, 0.15% active; in the data active = activity change below about -80%; inconclusive = between about -30% and that limit;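 also: parasites exposed to compound for two days anaerobically before the ATP read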
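Trophozoite viability was measured as ATP-dependent luminescence, read 15-30 min after reagent addition. Before that, parasites at 100 cells/well were exposed to compounds for 48 h, anaerobically, at 37 deg C.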
An asterisk follows results filed as active; ? = inconclusive; . = no result given; ! = a repeat was not active; [ ] = another dose, or the depositor's remark. Unless noted, calls follow the shape of the dose curve; as a rule, active = well fitted curve in the direction sought with a large enough effect; inconclusive = small, poorly fitted or top-dose-only effect, or another doubt; inactive = no such curve, though single readings can be large; an effect the other way counts as inactive or inconclusive. % is scaled to controls: 0 for no effect and ±100 for the full control effect.

SMILES	TDP1 block	IL1B secr inh	TDP1 cell noCPT	TDP1 cell CPT	ELG1 DNA repair	Giardia killer
CCCCN(CC)C(=O)Nc1ccc2c(c1)N(C)C(=O)c1ccccc1S2	11%	.	?	?	.	.
O=c1c2oc3ccccc3c2n(Cc2ccccc2F)c(=O)n1Cc1ccccc1	-5%	.	-24%	-21%	.	.
CC(C)(C)c1ccc(CN2N=Nc3ccccc3S2(=O)=O)cc1	9%	-22	7.3µM*	5.8µM*	?	3
O=S(=O)([O-])CCC[n+]1c(/C=C\Nc2ccccc2)oc2ccc(-c3ccccc3)cc21	0%	.	.	.	14%	.
CCOc1ccccc1CNC(=O)CCCN1C(=O)CCn2nc(-c3cccn3C)cc21	3%	.	?	18µM*	.	.
O=C(CSc1ccc2c(c1)OCCO2)N1CCN(c2ccccc2O)CC1	-1%[0.505 µM]	0	23µM*	23µM*	?	6
COc1ccc2c(c1)c(CC(=O)OCC(=O)N(C)C)c(C)n2C(=O)c1ccc(Cl)cc1	.	16	-14%	7%	-15%	1
Cc1onc(C(=O)Nc2cccnc2Cl)c1[N+](=O)[O-]	6%	24	-13%	?	-15%	-25
c1cncc(-c2nc3ccccn3c2Nc2ccc3c(c2)OCCO3)c1	10%	-24	12µM*	?	18%	1
COCCNC(=O)c1cccc(OC2CCN(Cc3ccc(Cl)c(F)c3)CC2)c1	.	-53*	?	?	-14%	2
Cn1c(SCc2nc3ccccc3c(=O)[nH]2)nc2ccccc21	-3%	22	-13%	1%	-1%	28
Cc1ccc(C)c(NC(=O)COC(=O)CNC(=O)c2ccccc2Cl)c1	3%	4	-3%	4%	11%	4
Cc1nc2ccccc2c(=O)n1/N=C/c1c(O)ccc2ccccc12	5%	57	18µM*	?	?	-20
Cn1c(SC2=CS(=O)(=O)c3ccccc32)nc2ccccc21	5%	-119*	2.9µM*	2.3µM*	?	-9
Cc1ccc(-n2ncc(C(=O)NCCN3CCc4ccccc4C3)c2C2CCN(C(=O)OC(C)(C)C)CC2)cc1	1%	.	18µM*	21µM*	.	.
Cc1sc2ncnc(N3CCCCC3)c2c1C	-1%	21	-29%	?	?	8
CCc1ccc(CN(C)C(=O)c2cc(S(=O)(=O)N3CCN(CC)CC3)ccc2Cl)cc1	1%	-67*	18µM*	?	-19%	-24
O=C(C[n+]1cccc2cccc(O)c21)c1ccc(Br)cc1	.	.	-3%	-10%	.	.
Oc1ccc(C[C@@H]2CNCCN2CC2(c3ccccc3)CC2)cc1	-8%	?	?	?	-2%	14
O=C(Nc1cc(C(F)(F)F)ccc1Cl)c1cnn(-c2ccccc2)c1-n1cccc1	0%	.	23µM*	23µM*	.	.
CCOc1cc(S(=O)(=O)NC2CCCCCC2)ccc1F	-13%	37	?	21µM*	?	15
Cc1cccc(C)c1NC(=O)COC(=O)C1Cc2ccccc2CN1C(=O)c1ccccc1 (centres undefined)	.	2	?	-15%	-9%	14
Cc1ccc(NC2CCCN(C(=O)c3ccoc3)C2)cc1C (centres undefined)	4%	11	0%	-11%	?	28
O=C(O)c1cc(-c2ccc(/C=N/N3C(=O)C4C5C=CC(CC5)C4C3=O)o2)ccc1Cl (centres undefined)	.	-2	1%	1%	14%	-11
